# Data: the supplement of paper PMC6555819
# How the values were obtained:
# Experiment in all cases: PBM binding z-score (relative to random genomic background probes); higher = stronger binding; sequences stand for … in GC…GCGATTGACAGCGTAGAATGAAGG
# [1] = system: RARb homodimer (NR concentration 270 nM)
# Procedure, shortened: (§1)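 Binding z-scores were set against random background probes. The data came from custom Agilent 4×180K protein-binding microarrays carrying double-stranded probes with 34-nt variable regions, incubated 1 h with ligand-free nuclear receptor dimers. Partner-specific antibodies detected binding, and scanned fluorescence was regression-normalized.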
# [2] = system: RARg:RXRa (NR concentration 270 nM, RXRa partner concentration 90 nM)
# Procedure, shortened: as §1
# [3] = system: RARg homodimer (NR concentration 270 nM)
# Procedure, shortened: as §1
# [4] = system: RXRa DBDmut IVT, anti-RXR (DBD mutation: RXRa K156A/R161A, NR concentration 90 nM)
# Procedure, shortened: as §1
# [5] = system: RXRa homodimer (NR concentration 180 nM)
# Procedure, shortened: as §1
# [6] = system: THRa:RXRa (NR concentration 90 nM, RXRa partner concentration 90 nM)
# Procedure, shortened: as §1
# [7] = system: THRa homodimer (NR concentration 90 nM)
# Procedure, shortened: as §1
# [8] = system: VDR homodimer (NR concentration 270 nM)
# Procedure, shortened: as §1
Sequence,PBM binding z-score [1],PBM binding z-score [2],PBM binding z-score [3],PBM binding z-score [4],PBM binding z-score [5],PBM binding z-score [6],PBM binding z-score [7],PBM binding z-score [8]
AGAATGAGGTTACCATAGATCAGGGAAACGCTTG,0.58,1.89,1.72,1.13,2.38,2.59,0.611,0.117
CTACCAAGGTGACCAAGGTCGTTGATTACTATTC,1.86,1.47,1.08,1.1,1.66,2.92,1.76,2.06
AACACAGGGTCATCGTAGGCCAGAGTACGCACAG,3.59,5.74,5.13,3.79,6.58,4.5,1.69,3.84
CAAATTAGGTCACGAAAGGTCAAAGTCGAATGAC,6.08,8.12,8.73,2.57,8.6,5.25,3.01,3.61
CGTCAAAGTTCGACTAAGGTAACGTAAAGCACGC,1.77,2.14,1.99,2.97,1.5,4.99,1.58,1.03
ACAGACAGGTGCTGAAGGTAACTCAGGCTATCAT,-0.511,-0.0198,0.00684,-0.376,-0.0891,0.3,-0.356,-0.984
CGAACGTGGGCATGAGTTGATAGCAAATGCCGAT,-0.844,-0.563,-0.218,0.0414,-0.376,-0.695,-1.12,-0.195
CCGACTGGGGCAGAAGGGTTACCATACCATCCGG,1.08,0.666,0.787,-1.36,0.641,0.0428,-0.605,-0.332
ATACCAGGGTGATCGTGAGGTCGTTGATACTAAC,1.83,2.26,0.727,0.415,1.78,3.38,2.62,2.64
ATACCAAGGTGATCGTGAGGTCGTTGCTACTAAC,1.88,2.03,0.891,0.967,1.56,3.25,2.43,3.33
CGTTAAAGTTCAAGGTAACGTAACAGAAAGCAGC,3.54,4.91,5.74,4.35,3.98,2.78,1.23,3.34
ACTAGCAGGCCAAGGGTCACTCAAGATTAGTCCG,3.86,4.17,3.74,0.678,3.93,2.65,0.199,1.29
CCAGACAGGTTAGAAGGTAACTCAGCCTCGATTA,0.786,0.637,0.641,0.0628,0.699,0.493,0.212,0.658
GCAGACAGGTGAAACCCAGGTAACTCAGGGTGGC,0.254,0.543,0.3,-0.915,0.749,2.18,0.116,-0.563
GCTATTAATTGAAAGGGCAACCGAATGATTCTCG,1.96,0.91,1.26,0.65,0.421,0.301,-0.3,0.758
GCATATCGGTAATACAAGGTGAAAGTCCGATTGT,0.774,0.308,0.268,0.112,0.446,3.07,0.911,-0.28
CCTAGCACGCCAATCTGGGTCACTCAAGGCTTGA,1.94,0.768,0.494,0.349,0.974,2.61,0.789,0.435
TCTGCTAGGTCAGTTGGTCATCTAACGAGCTGCC,2.81,2.87,3.99,0.589,1.25,1.63,0.119,-0.506
GCTTGTAGATCAAGGTTAAGAAAGACTAAGCTAA,0.0928,0.389,0.229,-0.146,0.904,1.14,-0.422,-0.377
ACAGATAGGTGAGTGAAGGTAACTCAGCTGGACG,0.126,0.246,0.547,-0.347,0.347,1.65,-0.341,-0.149
TCTAGTTGGTCACAGAGGTCACACACGACGGGTA,4.61,5.8,5.57,1.63,6.43,3.97,2.54,4.18
CGTCCAAGGTCAATGCTAGTTCAGTGAAAGCATT,4.24,6.18,6.17,3.83,4.84,3.91,2.17,3.28
TCGAGTAGGTTACCAATGGGGCATGCAGCTTTCT,0.595,1.02,0.374,0.239,0.609,0.0319,-0.807,-0.473
CCTGCTAGGGCATGGTCAGCTAATCTACAGTATG,0.406,0.464,1.07,-0.538,-0.195,-0.371,-0.949,-0.585
TCTTGTAGATCAAAGGTTAAGGAAGCCGAAGCCT,1.55,1.85,0.852,0.63,3.15,1.39,-0.169,-0.0198
ACAGTCAGGTGAGTGAAGGTAACTCAGCTGGACG,-0.0774,0.2,0.617,-0.471,0.122,1.63,-0.205,-0.58
GATACAGGGTCAAGGCCAGTGTACGCGTATTGAT,3.55,5.61,5.38,2.22,6.4,3.55,1.08,2.13
CCTACTGGTCCATCAGGTCATTGATATCAACGTT,2.5,1.6,1.47,1.04,1.28,3.41,3.29,2.02
TAGCCTAGGTCATTGGGCGAGTATAGTACGCATC,2.6,3.77,4.01,1.2,2.88,2.72,0.571,1.08
